# Experimental data as given in PubChem BioAssay.
# The source made the active and inactive calls. Unless noted, how the calls were made is not given here.
# Experiments:
# [1] = tested on: XIP peptide (Xip251-270) binding; experiment: XIP fragment 251-270 binding compounds – biochemical, small-molecule microarray, fluorescence 635/667 nm, 0.1 µg/mL protein, primary screen (AID 1182); settings: fluorescent protein binding, 635 nm, higher = more signal, called active from +8 up or from −8 down
# [2] = tested on: XIP peptide (Xip251-270); experiment: compounds binding XIP fragment 251-270 – biochemical, small-molecule microarray, fluorescence 635/667 nm, 0.5 µg/mL protein, primary screen (AID 1183); settings: fluorescence 635 nm, higher = more signal
# [3] = blood-stage malaria parasite viability loss – strain 3D7, DAPI fluorescence, 100 nL, primary screen (AID 1184);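 further: parasites grown inside human red blood cells in medium with human serum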; settings: P. falciparum 3D7 growth, 3 d, higher = more signal
# [4] = target: Homeobox protein Hox-A13 (Mus musculus) (UniProt Q62424); experiment: disruptors of Hoxa13 oligonucleotide interaction – biochemical, fluorescence polarization, labeled oligonucleotide, primary screen (AID 1185); settings: Hoxa13:DNA binding, 15 min, higher = more signal, called active from +8 up or from −8 down
# Sequence of Homeobox protein Hox-A13 (Mus musculus) (Q62424 whole entry, looked up): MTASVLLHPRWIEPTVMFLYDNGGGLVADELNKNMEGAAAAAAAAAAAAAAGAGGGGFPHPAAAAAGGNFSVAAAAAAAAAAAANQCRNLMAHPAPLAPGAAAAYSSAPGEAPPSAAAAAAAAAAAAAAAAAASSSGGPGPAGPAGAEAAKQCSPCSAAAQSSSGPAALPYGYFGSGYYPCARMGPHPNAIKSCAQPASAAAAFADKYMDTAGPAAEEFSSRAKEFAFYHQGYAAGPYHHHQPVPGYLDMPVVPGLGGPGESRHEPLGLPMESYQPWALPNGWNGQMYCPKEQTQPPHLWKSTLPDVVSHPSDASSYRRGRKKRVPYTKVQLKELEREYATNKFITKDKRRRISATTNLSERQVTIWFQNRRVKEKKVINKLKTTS
# [5] = blockers of DNA damage checkpoint Chk1 activation – imaging, HeLa, hydroxyurea, phospho-Chk1 antibody, percent positive cells, primary screen (AID 1186); settings: hydroxyurea-induced phospho-Chk1 immunofluorescence imaging, higher = more signal
# [6] = blockers of DNA damage checkpoint Chk1 activation – imaging, HeLa, hydroxyurea, phospho-Chk1 nuclear intensity, primary screen (AID 1187); settings: hydroxyurea-induced phospho-Chk1 immunofluorescence imaging, higher = more signal
Structure (SMILES),composite z-score [1],composite z-score [2],z-score [3],z-score [4],z-score [5],z-score [6]
O=C1C2C=CC(C(O)c3ccc(-c4ccccc4)s3)N(n3cnnc3)C2C(=O)N1Cc1ccccc1 (stereo not drawn),-0.457 (inactive),0.951,-0.802,-2.98 (inactive),-0.295 (inactive),-0.514 (inactive)
O=C1O[C@H](c2ccccc2)[C@H](c2ccccc2)N2[C@H]1[C@@H](C(=O)O)[C@]1(C(=O)Nc3ccc(C#CC4=CCCCC4)cc31)[C@H]2c1ccc(OCCO)cc1,0.4 (inactive),0.813,-0.656,-5.08 (inactive),0.222 (inactive),-0.0216 (inactive)
O=C1N(CCS(=O)(=O)c2ccccc2)c2ccccc2C[C@@]12COC(c1ccc(OCCCO)cc1)=N2,2.06 (inactive),0.861,-1.39,-4.69 (inactive),-0.0621 (inactive),-0.223 (inactive)
C=CCOC(=O)[C@H]1[C@@H]2C(=O)O[C@@H](c3ccccc3)[C@@H](c3ccccc3)N2[C@@H](c2ccc(OCCOC(=O)[C@@H]3C[C@@H]4C(=O)NCC(=O)N4[C@@H]3c3ccc(O)cc3)cc2)[C@]12C(=O)Nc1ccccc12,0.941 (inactive),0.854,-1.86,0.503 (inactive),-0.341 (inactive),0.559 (inactive)
COC(=O)[C@@]1(Cc2ccccc2)[C@H]2c3cc(C(=O)N(C)C)n(Cc4cc(C)n(C)n4)c3C[C@H]2CN1C(=O)c1ccccc1,-0.0185 (inactive),0.635,-1.19,-5.13 (inactive),0.489 (inactive),0.42 (inactive)
C=C(CCCC)/C(=C/C[C@H](OC(C)=O)c1ccc(CO)o1)c1cnc2ccccc2c1,0.0563 (inactive),0.515,-0.867,-5.74 (inactive),0.0298 (inactive),-0.0373 (inactive)
C=CCNC(=O)[C@@H]1[C@H]2C(=O)O[C@H](c3ccccc3)[C@H](c3ccccc3)N2[C@H](c2ccc(OCCO)cc2)[C@@]12C(=O)Nc1ccccc12,0.0997 (inactive),0.371,-1.09,-4.6 (inactive),-0.122 (inactive),-0.303 (inactive)
N#Cc1ccc(NN2C(C(O)C3CCCCC3)C=CC3C(=O)N(c4ccccc4)C(=O)C32)cc1 (stereo not drawn),0.769 (inactive),0.694,0.898,-2.14 (inactive),-0.14 (inactive),-0.0947 (inactive)
COCCOC(=O)N1C(=O)[C@@]2(c3ccccc31)[C@H](C(=O)Nc1nc3ccccc3s1)[C@H]1C(=O)O[C@H](c3ccccc3)[C@H](c3ccccc3)N1[C@@H]2c1ccc(OCCO)cc1,0.886 (inactive),0.805,-1.13,0.34 (inactive),-0.178 (inactive),-0.249 (inactive)
COc1cc2c(cc1O)C(C)N(Cc1cccc(OC(F)(F)F)c1)CC2 (stereo not drawn),0.714 (inactive),0.907,-2.03,-3.46 (inactive),0.0708 (inactive),-0.033 (inactive)
CC(C)NC(=O)[C@@H]1c2ccccc2C(=O)N(Cc2ccccc2)[C@H]1c1ccc(CO)cc1,0.747 (inactive),-0.138,-0.679,-2.9 (inactive),-0.0443 (inactive),0.0197 (inactive)
CCOC(=O)C1=CC[C@@H](c2ccccc2Cl)N(S(=O)(=O)c2ccc(C)cc2)C1,0.792 (inactive),0.488,-2.06,-2.78 (inactive),-1.55 (inactive),-1.77 (inactive)
CCOC(=O)C[C@H]1[C@H](OC(=O)Cc2ccc3c(c2)OCO3)[C@@H](NC(=O)c2ccc(-c3ccccc3)cc2)c2cc(OCCCO)ccc2N1C(=O)c1ccccc1,-0.238 (inactive),0.729,-1.77,-1.88 (inactive),-0.467 (inactive),-0.214 (inactive)
O=C1OCCC/C=C\[C@H]2OC34C=CCN(Cn5nnc6ccccc65)C(=O)[C@H]3N(CCCCCO)C(=O)[C@@H]4C12 (stereo partly drawn),0.145 (inactive),0.545,0.961,-4.39 (inactive),0.812 (inactive),0.888 (inactive)
[N-]=[N+]=NCc1ccccc1[C@@H]1OC(c2ccc(OCCCO)cc2)=N[C@]1(Cc1ccccc1)C(=O)N1CCCCC1,0.34 (inactive),0.654,-2.23,-3.35 (inactive),-0.837 (inactive),-0.726 (inactive)
COCCCNC(=O)[C@@]1(c2ccc([N+](=O)[O-])cc2)CC(=O)N(CC23CC4CC(CC(C4)C2)C3)[C@@H]1c1ccc(CO)cc1,0.0335 (inactive),0.697,-0.0493,-5.17 (inactive),-0.687 (inactive),-0.404 (inactive)
COc1ccc(C(=O)Nc2cccc(CN3C(=O)[C@]4(O[C@H](CC(=O)N5CCC[C@H]5CO)[C@@H]([Si](C)(C)c5ccc(OC)cc5)[C@@H]4C)c4ccccc43)c2)cc1,1.64 (inactive),0.687,-1.34,-2.44 (inactive),-0.0977 (inactive),0.131 (inactive)

Structure (SMILES),composite z-score [1],composite z-score [2],z-score [3],z-score [4],z-score [5],z-score [6]
COc1ccc(C#Cc2ccc3c(c2)[C@]2(C(=O)N3)[C@H](C(=O)NC[C@H](O)c3ccccc3)[C@H]3C(=O)O[C@H](c4ccccc4)[C@H](c4ccccc4)N3[C@@H]2c2ccccc2OCCO)cc1,0.0376 (inactive),0.881,-1.01,-2.33 (inactive),-0.166 (inactive),-0.118 (inactive)
[N-]=[N+]=Nc1ccccc1[C@H]1OC(c2ccc(OCCCO)cc2)=N[C@@]1(CCS(=O)(=O)c1ccccc1)C(=O)O,0.835 (inactive),0.824,-1.46,-4.02 (inactive),0.189 (inactive),0.222 (inactive)
Cc1ccc(F)cc1S(=O)(=O)N[C@@H]1CCN(Cc2ccc(-c3ccccc3)cc2)C1,0.765 (inactive),0.479,-1.89,-4.9 (inactive),-0.23 (inactive),-0.0784 (inactive)
CCCN1C(=O)[C@]2(COC(c3ccc(OCCCO)cc3)=N2)Cc2ccccc21,1.71 (inactive),0.42,-0.755,-6.01 (inactive),-0.0155 (inactive),0.239 (inactive)
COC(=O)[C@@]1(Cc2ccccc2)[C@H]2c3cc(C(=O)N(C)C)n(Cc4c(-c5ccccc5)noc4C)c3C[C@H]2CN1C(=O)c1ccccc1,0.28 (inactive),0.12,-1.74,-2.59 (inactive),0.317 (inactive),0.0597 (inactive)
[N-]=[N+]=Nc1ccccc1C[C@]1(C(=O)NCCN2CCOCC2)N=C(c2ccc(OCCCO)cc2)O[C@H]1c1ccccc1,0.533 (inactive),0.902,-2.37,-5.89 (inactive),0.184 (inactive),0.535 (inactive)
CC(C)C[C@@H]1NC(=O)[C@H]2C[C@@H](C(=O)NCCCCCNC(=O)CS)[C@@H](c3cccc(OCCO)c3)N2C1=O,1.38 (inactive),0.713,-0.159,-3.89 (inactive),-0.351 (inactive),0.184 (inactive)
COC(=O)[C@@]1(Cc2ccc(OC)cc2)[C@H]2c3cc(C(=O)N(C)C)n(Cc4c(OC)[nH]cc(C)c4=O)c3C[C@H]2CN1C(=O)c1ccccc1,-0.378 (inactive),0.523,-1.44,-5.46 (inactive),0.324 (inactive),-0.208 (inactive)
COC(=O)[C@@]1(Cc2ccc(OC)cc2)[C@H]2c3cc(C(=O)N4CCCC4)n(Cc4cc(F)cc5c4OCOC5)c3C[C@H]2CN1C(=O)c1ccccc1,0.365 (inactive),0.857,-1.72,-6.08 (inactive),0.127 (inactive),-0.271 (inactive)
COc1ccc(C(O)C2C=CC3C(=O)N(c4ccccc4)C(=O)C3N2Nc2ccc([N+](=O)[O-])cc2)cc1OCc1ccccc1 (stereo not drawn),0.522 (inactive),0.891,-0.303,-1.46 (inactive),-0.105 (inactive),-1.67 (inactive)
[N-]=[N+]=NCc1ccccc1[C@@H]1OC(c2ccc(OCCCO)cc2)=N[C@]1(Cc1ccccc1N=[N+]=[N-])C(=O)NCc1ccccc1,0.304 (inactive),0.442,-2.29,1.76 (inactive),-0.76 (inactive),-0.767 (inactive)
COc1ccc([Si](C)(C)[C@@H]2[C@@H](CCn3cc([C@H](O)c4ccccc4)nn3)O[C@]3(C(=O)N(Cc4cccc(N5CCOC5=O)c4)c4ccccc43)[C@H]2C)cc1,0.672 (inactive),0.168,-2.33,-2.64 (inactive),-0.862 (inactive),0.0282 (inactive)
C=C(CCCC)C(=O)CC[C@H](OC(=O)c1cccnc1)c1cccc(OCCO)c1,0.179 (inactive),0.143,-3.03,-4.56 (inactive),-0.296 (inactive),-0.249 (inactive)
[N-]=[N+]=NCc1ccccc1C[C@]1(C(=O)O)N=C(c2ccc(OCCCO)cc2)O[C@H]1c1ccccc1CN=[N+]=[N-],0.218 (inactive),0.746,-0.507,-4.69 (inactive),-0.0136 (inactive),0.306 (inactive)
CCCCCCc1nc(CCCc2cc3c(c(CCCCCC)n2)[Si](C(C)C)(C(C)C)OC3)cc2c1[Si](C(C)C)(C(C)C)OC2,-0.53 (inactive),-0.442,-2.33,-5.85 (inactive),0.28 (inactive),0.382 (inactive)
COCCOC(=O)N1C(=O)[C@@]2(c3ccccc31)[C@H](c1ccc(O)cc1)N1[C@H](c3ccccc3)[C@H](c3ccccc3)OC(=O)[C@H]1[C@@H]2C(=O)N1CCc2cc(OC)c(OC)cc2C1,1.46 (inactive),0.794,-1.27,-1.87 (inactive),0.043 (inactive),0.361 (inactive)
